The text below walks through data of PubChem BioAssay.

Values without a mark were called inactive. For some of these results: Entries with a potency or affinity are not part of this list. The source made the active and inactive calls. Unless noted, how the calls were made is not given here.

By inhibition is commonly meant the change of the read-out against control, counted positive when it falls.

Test [1] is described as follows: antimalarial activity against Dd2 strain (AID 2302;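 active means growth inhibition above 50% at the single 2 µM test dose, taken to imply half-maximal potency below 2 µM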;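 further: 0% = DMSO untreated growth and 100% = chloroquine plus artemisinin killed control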). The conditions noted are these: P. falciparum Dd2 in RBCs, LDH growth readout, 72 h; at 2 µM; stronger effect = higher value.
Test [2] can be described thus: human hepatoma cell viability loss – ATP luminescence, cytotoxicity control for P. falciparum antimalarial project, primary screen (AID 2303;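 active means inhibition above 50%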;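 further: 0% = DMSO wells and 100% = digitonin-killed cells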). The conditions noted are these: HepG2 viability, 24-48 h, at 10 µM, stronger effect = higher value.
Test [3] has as its target L-lactate dehydrogenase (Plasmodium falciparum (isolate CDC / Honduras)) (UniProt Q27743). The test can be described thus: PfLDH activity inhibition – cell lysate, 3D7 strain, counter-screen for P. falciparum growth inhibition project (AID 2304).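 Further: 0% = vehicle and 100% = reference inhibitor.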 Particulars: P. falciparum 3D7 crude extract, LDH APAD/NBT absorbance; at 2 µM; stronger effect = higher value. On the technique in general: A counterscreen serves to expose hits that act by an unwanted route or on another target.

Test [4] in a line: inhibition of 3D7 malaria parasite growth – strain 3D7 (AID 2306).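 Further: 0% = DMSO wells and 100% = chloroquine plus artemisinin control wells.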 The conditions noted are these: P. falciparum 3D7 erythrocytic growth, LDH absorbance, 72 h; at 2 µM; stronger effect = higher value.
The target of test [5] is Calcium-dependent protein kinase 1 (Plasmodium falciparum (isolate 3D7)) (UniProt P62344). The test can be described thus: PfCDPK1 kinase inhibitors, biochemical, TCAMS library (AID 1159585; cut-off not given, nearly all actives have IC50 up to about 0.98 µM;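 further: inhibitors leave more ATP so luminescence rises with inhibition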). Particulars: recombinant PfCDPK1, Kinase-Glo ATP depletion luminescence. A general note: Kinase-Glo reads ATP consumption through a luciferase reaction.
Test [6] addresses Plasmodium falciparum protein kinase 6 (PK6, PF3D7_1337100) (UniProt Q8IDW1). The test can be described thus: PfPK6 kinase inhibitors, biochemical, TCAMS library (AID 1159586). Particulars: recombinant PfPK6, Kinase-Glo ATP depletion luminescence.
The target of test [7] is Protein kinase 7 (PK7), Plasmodium falciparum 3D7 (PF3D7_0213400) (UniProt Q7YTF7). The test can be described thus: inhibition of Plasmodium PK7 catalytic activity – biochemical, TCAMS antimalarial set, Kinase-Glo luminescence (AID 1159587). The conditions noted are these: recombinant PfPK7, Kinase-Glo ATP depletion luminescence.
Test [8] deals with Calcium-dependent protein kinase 4 (Plasmodium falciparum (isolate 3D7)) (UniProt Q8IBS5). The test can be described thus: PfCDPK4 kinase inhibitors, biochemical, TCAMS library (AID 1159588; cut-off not given, nearly all actives have IC50 up to about 0.91 µM). The conditions noted are these: recombinant PfCDPK4, Kinase-Glo ATP depletion luminescence.
Sequence of Calcium-dependent protein kinase 4 (Plasmodium falciparum (isolate 3D7)) (Q8IBS5 whole entry, looked up): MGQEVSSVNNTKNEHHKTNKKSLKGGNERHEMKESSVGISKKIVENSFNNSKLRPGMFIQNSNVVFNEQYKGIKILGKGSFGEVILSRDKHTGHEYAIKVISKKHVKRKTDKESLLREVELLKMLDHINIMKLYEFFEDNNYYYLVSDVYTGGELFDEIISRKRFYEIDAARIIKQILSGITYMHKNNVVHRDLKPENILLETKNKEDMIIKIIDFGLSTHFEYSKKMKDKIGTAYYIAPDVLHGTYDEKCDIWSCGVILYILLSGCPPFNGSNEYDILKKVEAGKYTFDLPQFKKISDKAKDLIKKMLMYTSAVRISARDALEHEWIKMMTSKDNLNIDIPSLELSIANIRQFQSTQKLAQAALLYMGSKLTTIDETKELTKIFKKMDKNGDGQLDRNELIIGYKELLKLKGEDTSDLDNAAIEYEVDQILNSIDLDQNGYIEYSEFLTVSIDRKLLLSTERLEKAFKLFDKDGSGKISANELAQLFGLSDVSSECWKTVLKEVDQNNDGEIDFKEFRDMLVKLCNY

Sequence of Plasmodium falciparum protein kinase 6 (PK6, PF3D7_1337100) (Q8IDW1 1-305): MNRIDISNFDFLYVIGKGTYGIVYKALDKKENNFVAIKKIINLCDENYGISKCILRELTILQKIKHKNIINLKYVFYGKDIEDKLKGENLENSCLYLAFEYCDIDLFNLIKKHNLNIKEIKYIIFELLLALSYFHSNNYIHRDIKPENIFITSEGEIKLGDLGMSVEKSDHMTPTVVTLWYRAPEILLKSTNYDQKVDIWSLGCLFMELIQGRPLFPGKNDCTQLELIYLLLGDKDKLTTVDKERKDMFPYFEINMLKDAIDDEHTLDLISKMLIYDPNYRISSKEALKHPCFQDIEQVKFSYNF
Sequence of Protein kinase 7 (PK7), Plasmodium falciparum 3D7 (PF3D7_0213400) (Q7YTF7 1-343): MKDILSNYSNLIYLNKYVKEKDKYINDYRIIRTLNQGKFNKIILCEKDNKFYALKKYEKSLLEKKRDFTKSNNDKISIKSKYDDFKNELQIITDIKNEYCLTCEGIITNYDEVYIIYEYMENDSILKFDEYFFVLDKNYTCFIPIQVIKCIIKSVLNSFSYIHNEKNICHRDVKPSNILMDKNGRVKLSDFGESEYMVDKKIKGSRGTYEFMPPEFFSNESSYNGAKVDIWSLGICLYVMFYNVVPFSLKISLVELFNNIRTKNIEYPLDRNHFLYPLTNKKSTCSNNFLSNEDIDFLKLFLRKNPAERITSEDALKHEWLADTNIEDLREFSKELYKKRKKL
Sequence of L-lactate dehydrogenase (Plasmodium falciparum (isolate CDC / Honduras)) (Q27743 whole entry, looked up): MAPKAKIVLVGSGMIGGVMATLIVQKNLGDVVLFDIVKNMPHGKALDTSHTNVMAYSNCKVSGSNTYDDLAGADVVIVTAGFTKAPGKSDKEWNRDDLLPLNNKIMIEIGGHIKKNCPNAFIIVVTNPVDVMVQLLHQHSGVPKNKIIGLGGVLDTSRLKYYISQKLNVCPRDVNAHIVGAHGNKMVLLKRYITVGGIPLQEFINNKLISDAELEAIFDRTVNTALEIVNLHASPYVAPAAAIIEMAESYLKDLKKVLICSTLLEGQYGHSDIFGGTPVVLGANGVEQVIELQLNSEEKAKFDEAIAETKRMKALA
Sequence of Calcium-dependent protein kinase 1 (Plasmodium falciparum (isolate 3D7)) (P62344 whole entry, looked up): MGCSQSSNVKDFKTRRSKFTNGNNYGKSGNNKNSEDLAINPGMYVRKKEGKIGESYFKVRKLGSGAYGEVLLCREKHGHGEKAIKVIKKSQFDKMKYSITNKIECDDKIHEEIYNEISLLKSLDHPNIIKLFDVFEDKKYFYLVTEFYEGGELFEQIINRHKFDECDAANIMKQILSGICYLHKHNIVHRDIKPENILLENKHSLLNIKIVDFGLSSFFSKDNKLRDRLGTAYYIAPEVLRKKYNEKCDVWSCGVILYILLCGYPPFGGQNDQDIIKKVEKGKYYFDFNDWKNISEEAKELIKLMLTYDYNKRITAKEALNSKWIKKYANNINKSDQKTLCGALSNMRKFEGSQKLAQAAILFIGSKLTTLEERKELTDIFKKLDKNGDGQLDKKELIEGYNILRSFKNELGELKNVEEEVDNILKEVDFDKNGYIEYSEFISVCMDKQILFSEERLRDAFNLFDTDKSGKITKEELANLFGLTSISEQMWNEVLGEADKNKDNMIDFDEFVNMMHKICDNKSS

For `O=C(Nc1ccc2oc(-c3ccc(Br)cc3)nc2c1)c1ccc([N+](=O)[O-])o1`, the growth inhibition in test [1] was 21%; in test [4] it was 92% (active). Also, the results for the inhibition in test [2] and in test [3] were 9% and 2%, respectively. For the same compound, the result in test [5], in test [6], in test [7] and in test [8] was inactive.
Regarding `O=C(/C=C/c1ccccc1Cl)Nc1ccc(Br)c(OCCN2CCN(CCN3CCCC3)CC2)c1`, the growth inhibition in test [1] is 89% (active); in test [4] it was 99% (active). Moreover, the inhibition in test [2] was 26%; in test [3], -7%. The result in test [5], in test [6], in test [7] and in test [8] was inactive.
Turning to `COc1ccc2nccc([C@@H](O)CN3CCC(NC(=O)/C=C/c4ccnc5ccccc45)CC3)c2c1`, the figures for the growth inhibition in test [1] and in test [4] were 12% and 91% (active), respectively. Besides, the values for the inhibition in test [2] and in test [3] were 19% and -1%, respectively. Moreover, the outcome in test [5], in test [6], in test [7] and in test [8] was inactive.
On to `CC(=O)N1CCC(C(=O)Nc2ccc(-c3cccc(-c4nc5c(C)cccc5[nH]4)c3)cc2)CC1`, for which the growth inhibition was 27% in test [1] and 84% (active) in test [4]. Further, the inhibition is 85% (active) in test [2] and -1% in test [3]. The result in test [5], in test [6], in test [7] and in test [8] was inactive.
As to `O=c1ccc(CNc2nc(NCCc3ccccc3)nc3ccc(Cl)cc23)c[nH]1`, the growth inhibition is 16% in test [1] and 99% (active) in test [4]. The figures for the inhibition in test [2] and in test [3] were 9% and 2%, respectively. Also, the result in test [5], in test [6], in test [7] and in test [8] was inactive.
As for `O=C(NCCCCN1CCC(c2ccc3ccccc3c2)CC1)c1ccc(NC(=O)c2ccc(Cl)cc2)cc1`, the growth inhibition in test [1] was 93% (active); in test [4], 102% (active). In addition, the inhibition in test [2] is 24%; in test [3], -4%. For the same compound, the result in test [5], in test [6], in test [7] and in test [8] was inactive.
With `O=C(/C=C/c1ccc(Cl)cc1)NCCCCCN1CCCC(C(=O)Nc2cccc(Cl)c2)C1` (stereo not given), the growth inhibition in test [1] is 4%; in test [4], 96% (active). The inhibition in test [2] is 21%; in test [3], 0%. The outcome in test [5], in test [6], in test [7] and in test [8] was inactive.
In the case of `CCCC1N=C(N)N=C(N)N1c1ccc(C)cc1` (stereo not given), the growth inhibition is 2% in test [1] and 94% (active) in test [4]. The inhibition in test [2] is 1%; in test [3] it was -3%. The result in test [5], in test [6], in test [7] and in test [8] was inactive.
Consider `Cc1ccccc1C1CCN(C2CCC(NC(=O)c3ccc(-c4ccccc4)s3)CC2)CC1` (stereo not given), for which the values for the growth inhibition in test [1] and in test [4] were 84% (active) and 101% (active), respectively. Besides, the inhibition was 26% in test [2] and 0% in test [3]. Further, the outcome in test [5], in test [6], in test [7] and in test [8] was inactive.
For `Cn1cc(CCNc2ccnc(N3CCC(c4ncc[nH]4)CC3)n2)c2ccccc21`, the growth inhibition in test [1] is 5%; in test [4], 92% (active). Also, the values for the inhibition in test [2] and in test [3] were 12% and 3%, respectively. The result in test [5], in test [6], in test [7] and in test [8] was inactive.
`Cc1cc(N)c2cc(NC(=O)/C=C/c3ccccc3)ccc2n1`: the growth inhibition in test [1] is 68% (active); in test [4], 102% (active). For the same compound, the inhibition in test [2] was 20%; in test [3], 0%. In addition, the result in test [5], in test [6], in test [7] and in test [8] was inactive.
In the case of `Cc1cccc(NC(=O)NC2CCN(CCCCCNC(=O)/C=C/c3ccc(Cl)c(Cl)c3)CC2)c1`, the growth inhibition in test [1] is 21%; in test [4] it was 101% (active). Also, the inhibition in test [2] is 34%; in test [3], -3%. For the same compound, the result in test [5], in test [6], in test [7] and in test [8] was inactive.
As for `Fc1c(CNCC2CCN(CC3CCCCC3)CC2)cccc1C(F)(F)F`, the growth inhibition in test [1] is 7%; in test [4], 93% (active). Besides, the inhibition in test [2] is 35%; in test [3], 3%. Besides, the result in test [5], in test [6], in test [7] and in test [8] was inactive.
In the case of `COc1ccc(CC(=O)Nc2ccc(Nc3nc(C)cc(N(C)C)n3)cc2)cc1`, the growth inhibition in test [1] is 31%; in test [4], 97% (active). Also, the inhibition in test [2] is 17%; in test [3], -3%. The outcome in test [5], in test [6], in test [7] and in test [8] was inactive.
In the case of `C[C@H](NC(=O)c1c(CN2CCC(N3CCCCC3=O)CC2)c(-c2cccs2)nc2ccccc12)C1CCCCC1`, the growth inhibition was 73% (active) in test [1] and 91% (active) in test [4]. For the same compound, the inhibition was 8% in test [2] and 2% in test [3]. Besides, the result in test [5], in test [6], in test [7] and in test [8] was inactive.
`Cc1cc2c(/C=C/C(=O)NC3CCC(CCN4CCc5ccc(C#N)cc5CC4)CC3)cccc2[nH]1` (stereo not given): the figures for the growth inhibition in test [1] and in test [4] were 39% and 95% (active), respectively. The inhibition is 16% in test [2] and 1% in test [3]. Moreover, the outcome in test [5], in test [6], in test [7] and in test [8] was inactive.
Take `CCN(CC)CCNc1c2ccc(Cl)cc2nc2ccc(OC)nc12`: the growth inhibition in test [1] was 99% (active); in test [4], 100% (active). Besides, the figures for the inhibition in test [2] and in test [3] were 20% and 2%, respectively. For the same compound, the outcome in test [5], in test [6], in test [7] and in test [8] was inactive.
Take `CC(C)(C)c1cc(CN2CCN(Cc3ccccc3)CC2)cc(C(C)(C)C)c1O`: the growth inhibition in test [1] is 0%; in test [4] it was 97% (active). The inhibition in test [2] is 9%; in test [3], 0%. The outcome in test [5], in test [6], in test [7] and in test [8] was inactive.
Turning to `O=C(/C=C/c1ccc(Cl)c(Cl)c1)NCCCN1CCC(c2c[nH]c3ccccc23)CC1`, the growth inhibition in test [1] is 5%; in test [4] it was 90% (active). Also, the inhibition is 48% in test [2] and -4% in test [3]. For the same compound, the outcome in test [5], in test [6], in test [7] and in test [8] was inactive.
With `O=C(NCCNc1ccnc(Nc2ccc(F)cc2)n1)Nc1ccccc1F`, the growth inhibition in test [1] is 4%; in test [4] it was 93% (active). Besides, the inhibition was 22% in test [2] and 5% in test [3]. For the same compound, the result in test [5], in test [6], in test [7] and in test [8] was inactive.
